In PubChem BioAssay (NCI):
Compounds without any hit were thinned out: in the full panel of roughly 83,000, 20% have a hit.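 Cells were grown in 96-well plates and exposed to the test compound at a single concentration for 48 hours; results are reported as percent growth, with values below 10 considered active.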

What was measured:
Assay in all cases: NCI-60 one-dose screen, 48 h (100 = growth as untreated, 0 = no growth, -100 = all killed)
Settings in all cases: 10 µM unless noted
NCI-H23 lung = test system: NCI-H23 lung
NCI-H226 lung = test system: NCI-H226 lung
HOP-62 NSCLC = test system: HOP-62 NSCLC
NCI-H460 lung = test system: NCI-H460 lung
HOP-92 NSCLC = test system: HOP-92 NSCLC
NCI-H522 lung = test system: NCI-H522 lung
A549/ATCC NSCLC = test system: A549/ATCC NSCLC
COLO 205 colon = test system: COLO 205 colon
DU-145 prostate = test system: DU-145 prostate
K-562 leukemia = test system: K-562 leukemia
MALME-3M melanoma = test system: MALME-3M melanoma
MDA-MB-231 breast = test system: MDA-MB-231 breast
RXF 393 renal = test system: RXF 393 renal
SF-268 CNS = test system: SF-268 CNS
SF-295 CNS = test system: SF-295 CNS
SF-539 CNS = test system: SF-539 CNS
UACC-257 melanoma = test system: UACC-257 melanoma
M14 melanoma = test system: M14 melanoma
786-0 renal = test system: 786-0 renal
NCI-H322M lung = test system: NCI-H322M lung

Measured: growth

Oc1cccnc1CN1CCCC1
inactive: NCI-H23 lung 100% | NCI-H226 lung 97.9% | HOP-62 NSCLC 111% | NCI-H460 lung 107% | HOP-92 NSCLC 79.7% | NCI-H522 lung 97.1% | A549/ATCC NSCLC 98.2% | COLO 205 colon 103% | DU-145 prostate 113% | K-562 leukemia 99.5% | MALME-3M melanoma 107% | MDA-MB-231 breast 105% | RXF 393 renal 116% | SF-268 CNS 104% | SF-295 CNS 113% | SF-539 CNS 102% | UACC-257 melanoma 98.3% | M14 melanoma 112%

Nc1ccc(F)cc1F
inactive: NCI-H23 lung 103% | NCI-H226 lung 94.8% | HOP-62 NSCLC 109% | NCI-H460 lung 105% | HOP-92 NSCLC 77.4% | NCI-H522 lung 102% | A549/ATCC NSCLC 105% | 786-0 renal 98.6% | COLO 205 colon 110% | DU-145 prostate 110% | K-562 leukemia 107% | MALME-3M melanoma 111% | MDA-MB-231 breast 93.7% | RXF 393 renal 92.2% | SF-268 CNS 109% | SF-295 CNS 104% | SF-539 CNS 94.3% | UACC-257 melanoma 111% | M14 melanoma 101%

COc1cccc(C(=O)NNC(=O)c2cccc3ccccc23)c1
inactive: NCI-H23 lung 107% | NCI-H226 lung 105% | HOP-62 NSCLC 97.7% | NCI-H460 lung 117% | HOP-92 NSCLC 97.2% | NCI-H522 lung 102% | A549/ATCC NSCLC 96% | 786-0 renal 104% | COLO 205 colon 108% | DU-145 prostate 117% | K-562 leukemia 98.4% | MDA-MB-231 breast 110% | RXF 393 renal 115% | SF-268 CNS 110% | SF-295 CNS 124% | SF-539 CNS 114% | UACC-257 melanoma 109% | M14 melanoma 107%

CCOC(=O)c1c(C)[nH]c(C)c1C=O
inactive: NCI-H226 lung 99.6% | NCI-H322M lung 102% | HOP-62 NSCLC 86.9% | NCI-H460 lung 99.8% | HOP-92 NSCLC 81.9% | NCI-H522 lung 93.7% | A549/ATCC NSCLC 67.3% | 786-0 renal 91.8% | COLO 205 colon 110% | DU-145 prostate 114% | K-562 leukemia 94.7% | MALME-3M melanoma 108% | MDA-MB-231 breast 93% | RXF 393 renal 114% | SF-268 CNS 101% | SF-295 CNS 103% | SF-539 CNS 98.9% | UACC-257 melanoma 69.4% | M14 melanoma 100%

CCOC(=O)Nc1nccs1
inactive: NCI-H226 lung 99.6% | NCI-H322M lung 99.6% | HOP-62 NSCLC 103% | NCI-H460 lung 104% | HOP-92 NSCLC 92.3% | NCI-H522 lung 104% | A549/ATCC NSCLC 98.3% | 786-0 renal 100% | COLO 205 colon 104% | DU-145 prostate 109% | K-562 leukemia 119% | MALME-3M melanoma 97.3% | MDA-MB-231 breast 87% | RXF 393 renal 108% | SF-268 CNS 117% | SF-295 CNS 108% | SF-539 CNS 101% | UACC-257 melanoma 98% | M14 melanoma 106%

CCC12OC(COc3ccccc3)CN1CCN2c1ccccc1 (stereo not given)
inactive: NCI-H226 lung 93.8% [100 µM] | NCI-H322M lung 93.3% [100 µM] | HOP-62 NSCLC 98.9% [100 µM] | NCI-H460 lung 106% [100 µM] | HOP-92 NSCLC 96.9% [100 µM] | NCI-H522 lung 87.6% [100 µM] | A549/ATCC NSCLC 94.1% [100 µM] | 786-0 renal 96.6% [100 µM] | COLO 205 colon 118% [100 µM] | DU-145 prostate 106% [100 µM] | K-562 leukemia 93.1% [100 µM] | MALME-3M melanoma 98.4% [100 µM] | MDA-MB-231 breast 88.8% [100 µM] | RXF 393 renal 99.9% [100 µM] | SF-268 CNS 92.2% [100 µM] | SF-295 CNS 105% [100 µM] | SF-539 CNS 95.9% [100 µM] | UACC-257 melanoma 95.8% [100 µM] | M14 melanoma 103% [100 µM]

O=C(CCl)Oc1ccc([N+](=O)[O-])cc1
inactive: NCI-H226 lung 102% | NCI-H322M lung 106% | HOP-62 NSCLC 98.9% | HOP-92 NSCLC 78.5% | NCI-H522 lung 107% | A549/ATCC NSCLC 108% | 786-0 renal 108% | COLO 205 colon 116% | DU-145 prostate 113% | K-562 leukemia 103% | MALME-3M melanoma 116% | MDA-MB-231 breast 119% | RXF 393 renal 99.5% | SF-268 CNS 109% | SF-295 CNS 97.3% | SF-539 CNS 109% | UACC-257 melanoma 112% | M14 melanoma 103%

COc1cccc2c1Cc1ccccc1-2
inactive: NCI-H226 lung 94.4% | NCI-H322M lung 114% | HOP-62 NSCLC 113% | NCI-H460 lung 110% | HOP-92 NSCLC 106% | NCI-H522 lung 103% | A549/ATCC NSCLC 107% | 786-0 renal 110% | COLO 205 colon 109% | DU-145 prostate 106% | K-562 leukemia 94.4% | MALME-3M melanoma 117% | MDA-MB-231 breast 93.6% | RXF 393 renal 97.9% | SF-268 CNS 99.8% | SF-295 CNS 103% | SF-539 CNS 107% | UACC-257 melanoma 102%

CC(=O)Nc1ccc(/C=C2\SC(=S)N(/C=C(\C(C)=O)C(N)=O)C2=O)cc1
inactive: NCI-H226 lung 86.2% | NCI-H322M lung 102% | HOP-62 NSCLC 82.5% | HOP-92 NSCLC 68.2% | NCI-H522 lung 84.2% | A549/ATCC NSCLC 84.9% | 786-0 renal 88.1% | COLO 205 colon 92.1% | DU-145 prostate 106% | MALME-3M melanoma 87.8% | MDA-MB-231 breast 98.9% | RXF 393 renal 93% | SF-268 CNS 96.2% | SF-295 CNS 93.6% | SF-539 CNS 92.5% | UACC-257 melanoma 87.8% | M14 melanoma 81%
